Experimental data taken from PubChem BioAssay (NCI).
This is part of a sample that, as a whole, favours compounds with a hit. Of some 83,000 tested, about 20% had one in any assay.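 A percent growth of 40 corresponds to 60% growth inhibition; 0 means no net growth; -100 means all cells died. Active threshold: below 10.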 Activity calls are given as the source filed them.

Each molecule was assayed on HL-60(TB) leukemia (assay: NCI-60 one-dose screen, 48 h (100 = growth as untreated, 0 = no growth, -100 = all killed)). Settings: 10 µM unless noted.

**Q.** For `CCOP(=O)(OCC)OC[C@]12CCC(C)(C)C=C1[C@H]1CC[C@@H]3[C@@]4(C)CC[C@H](OP(=O)(OCC)OCC)C(C)(C)[C@@H]4CC[C@@]3(C)[C@]1(C)CC2`, which growth is on record?
**A.** Its growth is -22.1% (active).

**Q.** How did the growth turn out when `C#Cc1nc(C2=C(C)C(O)/C(=N/O)C2)cs1` (stereo not given) was run?
**A.** The growth was -37.9% (active).

**Q.** With `CCCCSc1nnc(-c2ccc(-c3ccc(Cl)cc3)nc2C)o1` as the molecule, how does the growth read?
**A.** The growth was 91.9% (inactive).

**Q.** How did the growth turn out when `CCOC(=O)c1c(N)c(C#N)cn1Cc1ccc(Cl)cc1Cl` was run?
**A.** The growth was 60.6% (inactive).

**Q.** For `C#CCOc1ccccc1C(Nc1ccccc1)c1nnnn1C1CCCCC1` (stereo not given), which growth is on record?
**A.** The growth was 91.6% (inactive).

**Q.** Which growth does the source give for `Cn1ccnc1C(=O)/C=C/c1ccc(NC(=O)Nc2ccc(F)cc2)cc1` here?
**A.** Its growth is 7.58% (active).

**Q.** Which growth does the source give for `COc1cccc(O)c1/C=C(/C)c1ccc2c(OC)cccc2[o+]1` here?
**A.** The growth was 120% (inactive).

**Q.** `Brc1cc(-c2cc(-c3ccc4c(c3)OC=CO4)[nH]n2)cs1` was tested. Which growth did it give?
**A.** Its growth is 91.6% (inactive).

**Q.** How did the growth turn out when `COc1cc2oc(-c3cccc(C(=O)N[C@@H](CC(C)C)C(=O)OC(C)(C)C)c3)cc(=O)c2c(OC)c1OC` was run?
**A.** Its growth is 76.8% (inactive).

**Q.** Which growth does the source give for `COC(=O)c1c(C(=O)OC)c2n(CC(=O)Nc3cccc4cccnc34)c3ccccc3n2c1C(=O)c1ccc(C)cc1` here?
**A.** The growth was 99.2% (inactive).

**Q.** With `CN1CCN(CCNc2nc(-c3cccc(NS(=O)(=O)c4cccc5c(N(C)C)cccc45)c3)cs2)CC1` as the molecule, how does the growth read?
**A.** Its growth is 45% (inactive).

**Q.** How did the growth turn out when `NS(=O)(=O)c1ccc(Nc2nc(N/N=C/c3ccc(F)cc3)nc(Nc3ccccc3)n2)cc1` was run?
**A.** Its growth is 60.4% (inactive).

**Q.** With `CC1(C)CC[C@]2(C(=O)O)CC[C@]3(C)C(=CCC4[C@@]5(C)C[C@@H](O)[C@@H]6OC(c7cccc([N+](=O)[O-])c7)OC[C@@]6(C)C5CC[C@]43C)C2C1` (stereo not given in full) as the molecule, how does the growth read?
**A.** Its growth is 42.5% (inactive).

**Q.** `CCc1cccc2c3c(sc12)C(c1ccc(Cl)cc1)C(C#N)=C(/N=C/c1ccc(Cl)cc1)O3` (stereo not given) was tested. Which growth did it give?
**A.** Its growth is -6.78% (active).

**Q.** With `COc1ccc(NC(=O)Cn2cc(CN3C(=O)c4ccc([N+](=O)[O-])cc4C3=O)nn2)cc1` as the molecule, how does the growth read?
**A.** The growth was 95.1% (inactive).

**Q.** `CCO/C=N/C1=C(C#N)C(c2ccc(F)cc2)c2sc3c(C)cccc3c2O1` (stereo not given) was tested. Which growth did it give?
**A.** The growth was -22.8% (active).

**Q.** How did the growth turn out when `O=C1[C@@H]2Cc3c([nH]c4ccccc34)[C@@H](c3ccc(Cl)cc3)N2C(=O)CN1C1CCN(Cc2ccccc2)CC1` was run?
**A.** The growth was -9.39% (active).

**Q.** For `COc1ccc(Cn2cc(C#N)c(N)c2C(C)=O)cc1`, which growth is on record?
**A.** The growth was 103% (inactive).

**Q.** Which growth does the source give for `O=c1nc(Nc2ccc([N+](=O)[O-])cc2O)sc2ccccc12` here?
**A.** The growth was -13.3% (active).

**Q.** How did the growth turn out when `Cn1c(SCC(=O)c2ccco2)nc2ccccc2c1=O` was run?
**A.** Its growth is 98.3% (inactive).

**Q.** With `COc1ccc(OC)c(CCn2cncc2-c2c[nH]c3ccc(Cl)cc23)c1` as the molecule, how does the growth read?
**A.** The growth was 7.06% (active).

**Q.** Which growth does the source give for `CCCCc1nc2c(N)nc3ccccc3c2n1Cc1cccc(CN)c1` here?
**A.** The growth was 11.9% (inactive).

**Q.** Which growth does the source give for `C[C@H](Nc1ncnc2ccc(-c3cnc(Cl)c(NS(C)(=O)=O)c3)cc12)c1ccccc1` here?
**A.** The growth was -17.6% (active).

**Q.** With `COC(=O)C1CN(S(=O)(=O)/N=C2\NC(=O)NC2=C(Cl)Cl)C1` as the molecule, how does the growth read?
**A.** The growth was 101% (inactive).

**Q.** `COc1ccc([C@@H]2c3[nH]c4ccccc4c3CC3C(=O)N(C4CCN(Cc5c(F)cccc5F)CC4)CC(=O)N32)c(OC)c1` (stereo not given in full) was tested. Which growth did it give?
**A.** Its growth is 39.6% [5.26 µM] (inactive).

**Q.** For `COc1ccc(-c2nnc(SCc3ccc(O)c4ncccc34)n2-c2ccccc2)cc1`, which growth is on record?
**A.** The growth was 10.9% (inactive).

**Q.** `COc1ccc(-c2nc(C(Cl)Cl)nc3cc(-c4ccccc4)nn23)cc1` was tested. Which growth did it give?
**A.** Its growth is -7.77% (active).

**Q.** `CC(C)(C)OC(=O)N1CCN(S(=O)(=O)/N=C2\NC(=O)NC2=C(Cl)Cl)CC1` was tested. Which growth did it give?
**A.** Its growth is 40.3% (inactive).

**Q.** `COc1cc(-c2nn(C(C)(C)C)cc2-c2ccnc(NCCCNS(=O)(=O)c3cccc(F)c3)n2)ccc1Cl` was tested. Which growth did it give?
**A.** The growth was 81.9% (inactive).

**Q.** With `CCO/C=N/C1=C(C#N)C(c2ccc(Cl)cc2)c2sc3c(CC)cccc3c2O1` (stereo not given) as the molecule, how does the growth read?
**A.** The growth was -0.966% (active).

**Q.** With `COc1cccc(NC2=CC(=O)C(C)=C(C)C2=O)c1` as the molecule, how does the growth read?
**A.** The growth was 3.49% (active).

**Q.** `N/C(=N\C(N)=N\c1nc2ccccc2s1)c1cccc(F)c1` was tested. Which growth did it give?
**A.** Its growth is 83% [5 µM] (inactive).

**Q.** How did the growth turn out when `C=C(C=O)[C@@H]1CC[C@]2(CO)CC[C@]3(C)[C@H](CC[C@@H]4[C@@]5(C)CCCNC(C)(C)[C@@H]5CC[C@]43C)[C@@H]12` was run?
**A.** Its growth is -10.2% (active).

**Q.** With `COc1ccc2c(c1)c(-c1nc(N)nnc1-c1c[nH]c3ccccc13)cn2C` as the molecule, how does the growth read?
**A.** The growth was 3.5% (active).

**Q.** Which growth does the source give for `Cn1c(SCC(=O)c2ccc(Br)cc2)nc2ccccc2c1=O` here?
**A.** The growth was 92.1% (inactive).

**Q.** Which growth does the source give for `CCc1ccc(NC(=O)N[C@@H](Cc2cccc(F)c2)C(=O)N[C@@H]2C(=O)N3CCC[C@H]3C(=O)N3CCCC[C@H]3C(=O)N[C@@H](CO)C(=O)N3C[C@H](C)C[C@H]3C(=O)O[C@H]2C)c(F)c1` here?
**A.** Its growth is 13.3% (inactive).

**Q.** How did the growth turn out when `C=C(C=O)[C@@H]1CC[C@]2(COC(C)=O)CC[C@]3(C)C(CC[C@@H]4[C@@]5(C)CC[C@H](OC(C)=O)C(C)(C)[C@@H]5CC[C@]43C)[C@@H]12` (stereo not given in full) was run?
**A.** The growth was -10.9% (active).

**Q.** Which growth does the source give for `CCCCCc1ccc(S(=O)(=O)Nc2cccc(-c3csc(NC(=O)CCCCCN4CCN(C)CC4)n3)c2)cc1` here?
**A.** Its growth is -41.5% (active).

**Q.** How did the growth turn out when `Cc1ccc2c(c1)Oc1nc(N)c(C#N)c(N)c1C2Sc1ccc(F)cc1` (stereo not given) was run?
**A.** The growth was -51.7% (active).

**Q.** `CNC(=O)c1cc(-c2ccc(NC(=O)Nc3ccc(N4CCN(C)CC4)c(C(F)(F)F)c3)cc2)nc2cccnc12` was tested. Which growth did it give?
**A.** Its growth is -16.4% (active).
